# Reference: ChEMBL document CHEMBL1201862, “PubChem BioAssay data set” (2004)
# The campaign covered roughly 400,000 compounds. About 2,100 (0.53%) were called active. Inconclusive results (about 14%) are left out. No rule for the calls is given here. The entries come from a sample that favours actives as a whole.
# Target: Ataxin-2 (Homo sapiens) (UniProt Q99700)
# Experiment: qHTS for Inhibitors of ATXN expression.
# Format: functional
# Chain of Ataxin-2 (Homo sapiens) (Q99700 whole entry): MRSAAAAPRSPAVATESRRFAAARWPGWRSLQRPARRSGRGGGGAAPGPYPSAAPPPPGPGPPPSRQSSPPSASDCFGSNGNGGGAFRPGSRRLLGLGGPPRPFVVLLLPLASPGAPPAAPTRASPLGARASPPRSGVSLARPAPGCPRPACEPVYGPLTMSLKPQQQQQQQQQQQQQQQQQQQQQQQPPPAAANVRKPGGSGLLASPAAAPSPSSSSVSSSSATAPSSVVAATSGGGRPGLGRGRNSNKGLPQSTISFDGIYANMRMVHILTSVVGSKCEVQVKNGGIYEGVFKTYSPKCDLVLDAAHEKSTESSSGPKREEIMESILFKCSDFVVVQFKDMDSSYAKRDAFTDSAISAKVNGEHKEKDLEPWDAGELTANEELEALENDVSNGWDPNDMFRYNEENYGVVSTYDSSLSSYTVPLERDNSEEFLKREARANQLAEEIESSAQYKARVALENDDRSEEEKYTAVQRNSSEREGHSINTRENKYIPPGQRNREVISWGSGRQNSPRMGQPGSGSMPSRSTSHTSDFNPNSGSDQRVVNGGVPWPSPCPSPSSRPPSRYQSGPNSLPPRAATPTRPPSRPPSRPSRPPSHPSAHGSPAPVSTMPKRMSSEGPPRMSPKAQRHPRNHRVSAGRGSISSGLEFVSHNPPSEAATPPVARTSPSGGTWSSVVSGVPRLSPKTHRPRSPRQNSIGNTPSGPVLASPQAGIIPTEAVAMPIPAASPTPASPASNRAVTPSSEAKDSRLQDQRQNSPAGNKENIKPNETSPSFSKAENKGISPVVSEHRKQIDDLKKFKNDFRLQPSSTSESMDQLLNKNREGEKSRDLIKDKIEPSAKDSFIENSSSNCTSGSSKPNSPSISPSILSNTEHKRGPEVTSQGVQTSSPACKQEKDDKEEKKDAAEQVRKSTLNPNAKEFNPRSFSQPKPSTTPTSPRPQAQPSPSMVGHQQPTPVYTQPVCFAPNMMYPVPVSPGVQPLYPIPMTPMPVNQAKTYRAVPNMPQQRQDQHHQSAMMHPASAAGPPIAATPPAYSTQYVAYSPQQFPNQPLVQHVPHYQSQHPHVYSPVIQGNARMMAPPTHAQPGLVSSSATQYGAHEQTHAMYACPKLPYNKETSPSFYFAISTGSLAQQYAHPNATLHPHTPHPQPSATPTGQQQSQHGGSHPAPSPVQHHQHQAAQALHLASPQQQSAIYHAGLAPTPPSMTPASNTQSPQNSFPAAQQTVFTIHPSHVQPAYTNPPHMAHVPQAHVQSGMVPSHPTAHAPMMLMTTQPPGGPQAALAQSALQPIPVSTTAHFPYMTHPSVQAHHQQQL
row,SMILES,Potency
1,Cc1ccc(/C=C2\CCC3=C2OC(N)=C(C#N)C3c2ccc(C)cc2)cc1 (stereo unspecified),inactive
2,CC(=O)Nc1ccc(NC(=O)C(C)OC(=O)/C=C/c2cccs2)cc1 (stereo unspecified),inactive
3,COc1ccc(C2CC(c3cccc(Cl)c3)=NN2c2ccc(S(N)(=O)=O)cc2)cc1 (stereo unspecified),inactive
4,Cc1ccc(Nc2nc(-c3ccccc3)c(CC(=O)O)s2)cc1,inactive
5,CCOC(=O)c1cc2c(=O)n3ccccc3nc2n(Cc2ccccc2)c1=N,inactive
6,Cc1ccc(CN2CCC(CNC(=O)Nc3ccc(Cl)cc3)C2)cc1 (stereo unspecified),39.8 µM (active)
7,COc1ccc(CCNC(=O)c2ccc(-c3cccc([N+](=O)[O-])c3)o2)cc1OC,inactive
8,COCOCCn1cc(CN2CCS(=O)(=O)N(Cc3ccc(-c4ccccc4)cc3)C(CC(C)C)C2=O)nn1 (stereo unspecified),39.8 µM (active)
9,CCOc1ccc(OCCOc2ccc(/C=C/C(=O)O)cc2OCC)cc1,inactive
10,Cc1ccccc1NC(=O)c1cc2c(=O)n3cccc(C)c3nc2s1,inactive
11,O/N=C/c1cc2ccccc2n1Cc1ccccc1F,inactive
12,O=C(CSc1cc(Cl)ccc1Cl)NC1CCCc2ccccc21 (stereo unspecified),inactive
13,CCCCNc1c(-c2ccc(-c3ccc(C(C)=O)cc3)c(OC)c2)nc2cnccn12,inactive
14,COc1cccc(Cc2nc3ccccc3nc2SCC(=O)NCCc2ccccc2)c1,35.5 µM (active)
15,CCOC(=O)c1sc(NC(=O)CCN2CCN(C)CC2)c(C(=O)OCC)c1C,inactive
16,NC(=O)c1nsc(C(=O)N(Cc2cccnc2)C(C(=O)NC2CCCC2)c2ccc(F)cc2)c1N (stereo unspecified),inactive
17,O=C(C#Cc1ccccc1)c1ccc([N+](=O)[O-])cc1,25.1 µM (active)
18,O=C(CSc1cccc[n+]1[O-])c1cc(Cl)ccc1Cl,3.77 µM (active)
19,CCOc1ccccc1N(CC)C(=O)Cn1ncc2c1-c1ccccc1OC2,39.8 µM (active)
20,COc1ccccc1NC(=O)c1sc2nc(C)c(C(=O)Nc3ccc(Cl)cc3)c(-c3ccc(Br)cc3)c2c1N,inactive
21,COc1ccc(C2CC(c3cccs3)=NN2c2ccccc2)cc1 (stereo unspecified),inactive
22,COc1ccccc1C1C=C(c2ccc(F)cc2)Nc2nc(-c3ccc(Cl)cc3)nn21 (stereo unspecified),inactive

row,SMILES,Potency
1,CCOc1ccc(N2C(=O)/C(=C\c3ccc(OC)c(O)c3)S(=O)(=O)C2c2cccc([N+](=O)[O-])c2)cc1 (stereo unspecified),inactive
2,O=c1c2ccccc2[nH]c2ccc(O)cc12,inactive
3,CCCc1cc(C(=O)Cc2nc3ccccc3s2)c(O)cc1O,inactive
4,Cn1nc(-c2ccccc2)c2nc3ccccc3nc21,inactive
5,Cc1ccc(-c2cc(C(=O)NN3CCOCC3)c3cc(Br)ccc3n2)o1,inactive
6,Cc1ccc(Cn2c(=O)c3c(ncn3C)n(C)c2=O)cc1,inactive
7,O=C(CN1C(=O)NC2(CCCCC2)C1=O)Oc1ccc2c(C(F)(F)F)cc(=O)oc2c1,inactive
8,O=C(Oc1ccc2ccc(=O)oc2c1)c1ccccc1,inactive
9,COc1ccccc1OCCCC(=O)NCc1ccco1,inactive
10,CCOc1ccc(-c2nc(O)c3c(-c4cccs4)csc3n2)cc1,inactive
11,O=C(O)c1ccccc1N(Cc1ccccc1)C(=O)COc1ccccc1,inactive
12,O=C(CN1C(=O)CSc2ccc(C(F)(F)F)cc21)Nc1ccccc1,inactive
13,NNC(=O)c1cc2c(N3CCC(Cc4ccccc4)CC3)ncnc2s1,inactive
14,CCOC(=O)c1cc2c(=O)n3ccccc3nc2n(Cc2ccco2)/c1=N/C(=O)c1cccnc1,inactive
15,COc1cccc(NC(=O)c2sc3nc(C)c(C(=O)Nc4ccc(C)cc4C)c(-c4ccc(Br)cc4)c3c2N)c1,inactive
16,Cc1ccc2nc(C3CCCCC3)c(Cc3cccc(Cl)c3)n2c1,39.8 µM (active)
17,Fc1ccc(N2N=C(c3cccs3)CC2c2ccccc2)cc1 (stereo unspecified),inactive
18,COc1ccc(C(=O)/C=C2\Sc3ccccc3N2C)cc1,inactive
19,Cc1ccc(OCCCCN2CCCCC2)cc1,inactive
20,CCCCn1nc(NC(=O)CC)c2cc3cc(OC)ccc3nc21,inactive
21,CCS(=O)(=O)c1nc(S(=O)(=O)c2ccc(Cl)cc2)c(N2CCN(CCO)CC2)s1,inactive
22,Cc1ccc(C(=O)CC(=O)c2ccccc2C)c(O)c1,inactive

row,SMILES,Potency
1,CC(C)(C)OC(=O)N[C@@H](Cc1ccccc1)c1nnc(S(=O)(=O)Cc2cccc(F)c2)o1,31.6 µM (active)
2,C=CCN1C(=O)c2cccc3c(N4CCCCC4)ccc(c23)C1=O,inactive
3,O=C(NC(=S)N1CCN(c2ccc(C(F)(F)F)cc2[N+](=O)[O-])CC1)c1cccs1,39.8 µM (active)
4,Cc1ccc(NC(=O)CCc2nnc3ccc(N4CCC5(CC4)OCCO5)nn23)nc1,inactive
5,CC1CCc2c(sc3nc(-c4cc5ccccc5oc4=O)nc(Cl)c23)C1 (stereo unspecified),inactive
6,Cc1ccc(Sc2ccc(NC(=O)CCl)cc2)c(C)c1,39.8 µM (active)
7,Cc1cccc(NC(=S)N/N=C/c2ccc([N+](=O)[O-])s2)c1,31.6 µM (active)
8,CC(=O)Cc1cc(O)c2ccccc2c1OC(=O)c1ccccc1,inactive
9,O=S1(=O)C=C(Sc2nc3cc(Cl)ccc3o2)c2ccccc21,10 µM (active)
10,COc1cc(C(=O)NCCc2csc(-c3ccc(Cl)cc3)n2)cc(OC)c1OC,28.2 µM (active)
11,Nc1ccc2nc3c(=O)n(CCc4ccccc4)c(=O)[nH]c3nc2c1,inactive
12,Cn1nnnc1SCC1=C(C(=O)O)N2C(=O)C(NC(=O)Cn3nc(C(F)F)cc3C3CC3)C2SC1 (stereo unspecified),inactive
13,COc1cc(C2CC(c3cccnc3)=NN2c2ccc(F)cc2)cc(OC)c1OC (stereo unspecified),inactive
14,Cc1ccc(NC(=O)CSc2nc3ccccc3c(=O)n2CCCN2CCCCC2)cc1C,31.6 µM (active)
15,O=C(O)/C(=C\c1ccco1)NC(=O)c1ccco1,inactive
16,C[C@H](O)[C@@H]1C(=O)N2CCc3c([nH]c4ccccc34)[C@@H]2C[C@@H]1N(C)C(=O)c1ccco1,inactive
17,NNc1ncnc2sc3c(c12)CCC3,inactive
18,O=c1c2ccccc2nc(/C=C/c2ccc(O)cc2)n1CCc1ccccc1,inactive
19,CC(=O)Oc1ccccc1C(=O)C=Cc1cccc([N+](=O)[O-])c1,39.8 µM (active)
20,O=C1OC(c2ccccc2)(c2cc(Br)ccc2O)c2ccccc21 (stereo unspecified),35.5 µM (active)
21,C=CCn1c(NC(=O)c2ccccc2Cl)c(C#N)c2nc3ccccc3nc21,inactive
22,Cc1cc(C)cc(NC(=O)Cn2cc(C=O)c3ccccc32)c1,inactive
